Results filed as inconclusive are left out. Where a call stands in place of a potency, no number is given. Values without a mark were called inactive. Activity calls are given as the source filed them. Unless noted, the call rests on the fitted dose curve; in most records, active means well fitted cell-killing curve with a large enough effect in the repeat runs; inconclusive means weak or mixed curves, or effect the other way; inactive means no such curve, though single readings can be large or run the other way.
Experiment: qHTS assay for small molecule agonists of the antioxidant response element (ARE) signaling pathway - cell viability counter screen (AID 743203; calls by dose curve; further: nearly all actives have a fitted effect of over 55% in size; further: potency means the concentration at half of the fitted maximal effect)
Conditions: ARE-bla HepG2 viability, CellTiter-Glo luminescence, 16 h; series mostly up to 73.3 µM
Method in brief: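 Parallel cytotoxicity read-out for the ARE-bla screen: HepG2 reporter cells, 16 hrs with compounds, then CellTiter-Glo luminescence.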

Structure (SMILES)	Potency	viability change, negative = cytotoxic
NNS(=O)(=O)c1ccc(Oc2ccc(S(=O)(=O)NN)cc2)cc1	inactive	
CN(C)C(=O)NC1(c2ccccc2)CCN(CCC[C@]2(c3ccc(Cl)c(Cl)c3)CCCN(C(=O)c3ccccc3)C2)CC1	14.6 µM (active)	
NC(Cc1ccc(F)cc1)C(=O)O (stereo unspecified)		-1.52% [at 8.36 µM]
O=C1CCCc2ccccc21	inactive	
CCOc1ccccc1N	inactive	
O=c1[nH]c(=O)n([C@H]2C[C@H](O)[C@@H](CO)O2)cc1C(F)(F)F	inactive	
CN1CCC[C@@H]1Cc1c[nH]c2ccc(CCS(=O)(=O)c3ccccc3)cc12	inactive	
CN1[C@@H]2CC[C@H]1CC(OC(=O)c1c[nH]c3ccccc13)C2 (stereo partly specified)	inactive	
O=[N+]([O-])c1nccn1CO[C@@H](CO)[C@H](O)CO	inactive	
CNCCC(Oc1ccccc1OC)c1ccccc1 (stereo unspecified)	inactive	
OCc1ccccc1O	inactive	
CCCOCCC	inactive	
NC(=O)Cc1cccc(C(=O)c2ccccc2)c1N	inactive	
OC[C@H]1O[C@@H](O[C@H]2[C@H](O)[C@@H](O)[C@H](O)O[C@@H]2CO)[C@H](O)[C@@H](O)[C@H]1O	inactive	
CN(CCCN1c2ccccc2CCc2ccccc21)CC(=O)c1ccc(Cl)cc1	inactive	
CC1=C2[C@H](/C=C(\C)C(=O)O)CC[C@@H](C)[C@H]2CC1	inactive	
CCCCC(=O)O[C@]1(C(=O)CO)[C@H](C)C[C@H]2[C@@H]3CCC4=CC(=O)C=C[C@]4(C)[C@@]3(F)[C@@H](O)C[C@@]21C	inactive	
CCCCCCCCCCCCOCCOS(=O)(=O)O	inactive	
CC1(O)CSC(C)(O)CS1 (stereo unspecified)	inactive	
COC(=O)N[C@H](C(=O)N[C@@H](Cc1ccccc1)[C@@H](O)CN(Cc1ccc(-c2ccccn2)cc1)NC(=O)[C@@H](NC(=O)OC)C(C)(C)C)C(C)(C)C	inactive	
Cn1cnc2c(F)c(Nc3ccc(Br)cc3Cl)c(C(=O)NOCCO)cc21	inactive	
O=C(Cl)c1cccc([N+](=O)[O-])c1	inactive	
CC(C)Nc1nc(N)nc(Cl)n1	inactive	
O=C(O[C@@H](C(=O)O)[C@@H](OC(=O)c1ccccc1)C(=O)O)c1ccccc1	inactive	
CC[C@H]1CC[C@H](NCc2cc3c(cc2OC)[C@H]2C[C@H]2C(=O)N3C)[C@H](c2ccccc2)N1	inactive	
CC1=NN(c2cc(Cl)c(S(=O)(=O)O)cc2Cl)C(=O)C1N=Nc1ccc(S(=O)(=O)O)cc1 (stereo unspecified)	inactive	
CN1CCN(C2=Nc3cc(F)ccc3Cc3ccccc32)CC1	inactive	

Experiment: qHTS assay for small molecule activators of the heat shock response signaling pathway - cell viability counter screen (AID 743209); further: nearly all actives have a fitted effect of over 50% in size
Conditions: HSE-bla HeLa viability, CellTiter-Glo luminescence, 5 h; series mostly up to 62.6 µM
Method in brief: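 To flag cytotoxic compounds, HSE-bla HeLa cells plated at 1500 cells/well were dosed for 5 h at 37 C, followed by the reporter FRET read and then CellTiter-Glo, with luminescence recorded 30 min after reagent addition.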

Structure (SMILES)	outcome	activity change, negative = cytotoxicity
NNS(=O)(=O)c1ccc(Oc2ccc(S(=O)(=O)NN)cc2)cc1	inactive	
CN(C)C(=O)NC1(c2ccccc2)CCN(CCC[C@]2(c3ccc(Cl)c(Cl)c3)CCCN(C(=O)c3ccccc3)C2)CC1	inactive	
OCC(CBr)(CBr)CBr	inactive	
NC(Cc1ccc(F)cc1)C(=O)O (stereo unspecified)		-7.91% [at 5.95 µM]
O=c1oc2c(O)c(O)cc3c(=O)oc4c(O)c(O)cc1c4c23	inactive	
O=C1CCCc2ccccc21	inactive	
O=c1[nH]c(=O)n([C@H]2C[C@H](O)[C@@H](CO)O2)cc1C(F)(F)F	inactive	
CN1CCC[C@@H]1Cc1c[nH]c2ccc(CCS(=O)(=O)c3ccccc3)cc12	inactive	
CN1[C@@H]2CC[C@H]1CC(OC(=O)c1c[nH]c3ccccc13)C2 (stereo partly specified)	inactive	
Nc1ccc(Oc2ccc(N)c(N)c2)cc1	inactive	
CNCCC(Oc1ccccc1OC)c1ccccc1 (stereo unspecified)	inactive	
CCCOCCC	inactive	
NC(=O)Cc1cccc(C(=O)c2ccccc2)c1N	inactive	
Cc1cc(S(=O)(=O)O)c(N)cc1Cl	inactive	
CC1=C2[C@H](/C=C(\C)C(=O)O)CC[C@@H](C)[C@H]2CC1	inactive	
CCCCC(=O)O[C@]1(C(=O)CO)[C@H](C)C[C@H]2[C@@H]3CCC4=CC(=O)C=C[C@]4(C)[C@@]3(F)[C@@H](O)C[C@@]21C	inactive	
CCCCCCCCCCCCOCCOS(=O)(=O)O	inactive	
CC1(O)CSC(C)(O)CS1 (stereo unspecified)	inactive	
COC(=O)c1ccc2cc(C(=O)OC)ccc2c1	inactive	
CCCCNC(=S)NCCCC	inactive	
COC(=O)N[C@H](C(=O)N[C@@H](Cc1ccccc1)[C@@H](O)CN(Cc1ccc(-c2ccccn2)cc1)NC(=O)[C@@H](NC(=O)OC)C(C)(C)C)C(C)(C)C	inactive	
O=C(Cl)c1cccc([N+](=O)[O-])c1	inactive	
CC(C)Nc1nc(N)nc(Cl)n1	inactive	
O=C(O[C@@H](C(=O)O)[C@@H](OC(=O)c1ccccc1)C(=O)O)c1ccccc1	inactive	
CC[C@H]1CC[C@H](NCc2cc3c(cc2OC)[C@H]2C[C@H]2C(=O)N3C)[C@H](c2ccccc2)N1	inactive	
NC1=NCC2c3ccccc3Cc3ccccc3N12 (stereo unspecified)	inactive	
CC1=NN(c2cc(Cl)c(S(=O)(=O)O)cc2Cl)C(=O)C1N=Nc1ccc(S(=O)(=O)O)cc1 (stereo unspecified)	inactive	
CCOC(=O)COc1ccc2c(c1)CC(NCC(O)c1cccc(Cl)c1)CC2 (stereo unspecified)	inactive	
CN1CCN(C2=Nc3cc(F)ccc3Cc3ccccc32)CC1	inactive	
